Screening data (PubChem BioAssay)
Hits are enriched below; roughly 3.1% of the tested compounds scored in any of these assays.
Peg3 prom inh: Peg3 promoter-driven luciferase inhibitors, primary screen, cell-based, HeLa, luciferase luminescence; HeLa PEG-Prom luciferase reporter, overnight; inhibition, % at 20 µM; AID 588405, 2011; actives 1.7% (n = 360,000);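 active = inhibition of at least 50% at 20 µM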
PPC-1+TRAIL kill: compounds killing PPC-1 cancer cells with TRAIL present, primary screen, TRAIL potentiator project, ATPLite luminescence, uHTS. cell killing (% activity), % at 4 µM or 5 µM. actives 0.41% (n = 220,000). PPC-1 cells + TRAIL, ATPLite viability luminescence;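 active = cell killing above 50% in the first pass at 4 µM, then a duplicate retest at 5 µM averaging 50% or more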;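 note: plate controls were cells with TRAIL plus DMSO for no effect and medium-only wells lacking cells for full effect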
KKLEB tox: cytotoxicity in KKLEB CF airway cells, primary screen, cytotoxicity control for CF NF-kB inhibitor project, cell-based, uHTS, fluorescence assay plates. KKLEB CF airway cells viability, ATPlite luminescence, overnight; hits give low values; cells stimulated with P. aeruginosa culture filtrate. activity change (cytotoxicity), % at 5 µM. actives 0.36% (n = 360,000);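 active = corrected activity change at or below -50% at 5 µM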
CF NFkB block: inhibitors of PAF-induced NF-kB signaling, primary screen, cell-based, GFP fluorescence, uHTS | KKLEB NF-kB-GFP reporter, GFP fluorescence overnight | inhibition, % at 5 µM | actives 0.86% (n = 360,000) | AID 588850, 2011;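 active = at least 50% inhibition at 5 µM, scaled per plate between neutral and stimulator controls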;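 note: PAF is a Pseudomonas aeruginosa culture filtrate used as stimulus; plate controls were PAF-stimulated DMSO wells for no effect and unstimulated DMSO wells for full effect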
HIF-2a block: HIF-2a reporter inhibitors, primary screen, luminescence, 786-0 RCC cells. inhibition, % at 18.8 µM. AID 624352, 2012. 786-0 RCC cells HIF-2a reporter, luciferase luminescence, overnight. actives 0.72% (n = 360,000);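 active = inhibition of the luminescence signal of 40% or more relative to plate controls, in a single-dose primary screen at 18.75 µM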
TRAIL sens C8: viability loss with TRAIL in NB7+C8 cells, primary screen, TRAIL sensitizer project, cell-based, ATPlite luminescence; inhibition (viability loss, TRAIL sensitization), % at 10 µM; actives 1% (n = 360,000); AID 624354, 2012;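 active = compounds causing at least 50% loss of cell viability in the single-dose screen, relative to plate controls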
PPC-1 tox: cytotoxicity in PPC-1 cells, confirmation, cytotoxicity control for TRAIL apoptosis potentiator project, cell-based, ATP content luminescence. shares compounds with PPC-1+TRAIL kill. PPC-1 viability, ATPlite luminescence, overnight. cytotoxicity, % at 5 µM. actives 50% (n = 1,200). AID 1447, 2008;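 active = reconfirmed compounds whose average cytotoxicity reaches 50% or more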;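 note: 0% = DMSO-treated cells and 100% = wells holding medium but no cells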
An asterisk follows results filed as active.

CC(C)(C)C(=O)N1CCc2cc(-c3csc(N)n3)ccc21 was read as Peg3 prom inh -29, PPC-1+TRAIL kill 82*, KKLEB tox 0, CF NFkB block -5, HIF-2a block -15, TRAIL sens C8 87* and PPC-1 tox 83*.
`O=C(Nc1cccnc1)c1cn(-c2ccccc2)nc1-c1cccs1` gave Peg3 prom inh -116, PPC-1+TRAIL kill 17, KKLEB tox 1, CF NFkB block 8, HIF-2a block -190 and TRAIL sens C8 39.
O=C(Nc1cccc2ccccc12)C12CC3CC(C1)CC(n1cnc([N+](=O)[O-])n1)(C3)C2 was read as Peg3 prom inh 36, PPC-1+TRAIL kill 4, KKLEB tox 1, CF NFkB block -3, HIF-2a block 30, TRAIL sens C8 7 and PPC-1 tox 14.
`Cc1cc(C)cc(C(=O)N(Cc2ccco2)c2c(N)n(Cc3ccccc3)c(=O)[nH]c2=O)c1` gave Peg3 prom inh 4, KKLEB tox 2, CF NFkB block -12, HIF-2a block 10 and TRAIL sens C8 13.
`O=C(Nc1ccc(NC(=O)c2cccs2)cc1)c1cccs1` gave Peg3 prom inh -178, KKLEB tox -3, CF NFkB block 14, HIF-2a block -144 and TRAIL sens C8 12.
COc1ccc(-c2cn3c4c(sc3n2)CCCC4)cc1 was read as Peg3 prom inh -58, PPC-1+TRAIL kill 76*, KKLEB tox -67*, CF NFkB block -10, HIF-2a block -19, TRAIL sens C8 79* and PPC-1 tox 74*.
`N#Cc1c(N)n(CCNC(=O)c2ccc(Cl)cc2)c2nc3ccccc3nc12` gave Peg3 prom inh 15, PPC-1+TRAIL kill 2, KKLEB tox 0, CF NFkB block -4, HIF-2a block 9 and TRAIL sens C8 -5.
`O=C(N/N=C/c1ccsc1)c1ccccn1` gave Peg3 prom inh -205, PPC-1+TRAIL kill 0, KKLEB tox 6, CF NFkB block -16, HIF-2a block -231 and TRAIL sens C8 19.
For CCCNC(=O)c1cn(CC)c2cc(N3CCN(C(=O)c4ccco4)CC3)c(F)cc2c1=O the results were Peg3 prom inh 19, KKLEB tox 26, CF NFkB block -21, HIF-2a block 10 and TRAIL sens C8 2.
`Cc1cc(C)cc(C(=O)Nc2nnc(SCC(=O)N3CCCc4ccccc43)s2)c1` gave Peg3 prom inh 1, PPC-1+TRAIL kill 18, KKLEB tox 13, CF NFkB block -1, HIF-2a block 2 and TRAIL sens C8 8.
For CCC(=O)Nc1cc2nn(-c3ccc(OC)cc3)nc2cc1C the results were Peg3 prom inh -159, PPC-1+TRAIL kill 58*, KKLEB tox -4, CF NFkB block -3, HIF-2a block -151, TRAIL sens C8 59* and PPC-1 tox 49.
O=C(Nc1ccccc1NS(=O)(=O)c1ccc(F)cc1)C1CCC1 was read as Peg3 prom inh 20, PPC-1+TRAIL kill 6, KKLEB tox -15, CF NFkB block 13, HIF-2a block 13, TRAIL sens C8 2 and PPC-1 tox 11.
For O=C(/C=C/c1ccc(Cl)cc1Cl)Nc1cccc(S(=O)(=O)NC2=NCCC2)c1 the results were Peg3 prom inh -161, PPC-1+TRAIL kill 87*, KKLEB tox -58*, CF NFkB block -3, HIF-2a block -177, TRAIL sens C8 91* and PPC-1 tox 88*.
`CC(C)(C)c1ccc(/C=N/NC(=O)c2ccccn2)cc1` gave Peg3 prom inh -88, PPC-1+TRAIL kill 64*, KKLEB tox -35, CF NFkB block -5, HIF-2a block -110, TRAIL sens C8 76* and PPC-1 tox 61*.
CNc1cc(-c2ccc(CC#N)cc2)ncn1 was read as Peg3 prom inh -195, KKLEB tox 8, CF NFkB block 7, HIF-2a block -260 and TRAIL sens C8 15.
For NC(CO)c1csc(Nc2ccc(C(F)(F)F)cn2)n1 (configuration not stated) the results were Peg3 prom inh -18, KKLEB tox 5, CF NFkB block 7, HIF-2a block -25 and TRAIL sens C8 5.
`COc1ccccc1/C=N/Nc1nncc2ccccc12` gave Peg3 prom inh -96, PPC-1+TRAIL kill 13, KKLEB tox -12, CF NFkB block -12, HIF-2a block -209 and TRAIL sens C8 19.
`C/C(=N/NC(=O)c1ccco1)c1cccc(NC(=O)c2ccc(C)s2)c1` gave Peg3 prom inh -184, PPC-1+TRAIL kill 25, KKLEB tox -8, CF NFkB block -27, HIF-2a block -178 and TRAIL sens C8 26.
Cc1ccc(C(=O)NNC(=O)CCCN2C(=O)/C(=C/c3ccccc3Cl)SC2=S)cc1 was read as Peg3 prom inh 49, PPC-1+TRAIL kill 14, KKLEB tox -10, CF NFkB block 20, HIF-2a block 87* and TRAIL sens C8 23.
O=C(O)c1ccc(/C=N\Nc2ccc(S(=O)(=O)N3CCOCC3)cc2[N+](=O)[O-])cc1 was read as Peg3 prom inh 3, PPC-1+TRAIL kill 3, KKLEB tox 8, CF NFkB block 4, HIF-2a block 16 and TRAIL sens C8 -4.
For COC(=O)C1=C(N)Oc2cc(C)n(CCCn3ccnc3)c(=O)c2C1c1cccc(Cl)c1 (configuration not stated) the results were Peg3 prom inh 4, PPC-1+TRAIL kill 7, KKLEB tox -10, CF NFkB block 21, HIF-2a block 23, TRAIL sens C8 -7 and PPC-1 tox -1.
O=C(NCc1ccco1)C1CC(=O)N(c2ccc(O)cc2)C1 (configuration not stated) was read as Peg3 prom inh 1, PPC-1+TRAIL kill -18, KKLEB tox 2, CF NFkB block -4, HIF-2a block 18, TRAIL sens C8 2 and PPC-1 tox 8.
For C[C@@H]1CC=C[C@H]2[C@H]1C(=O)N(Cc1ccccc1)[C@H]2c1ccc(F)c(Br)c1 the results were PPC-1+TRAIL kill 1.
